Experimental data as given in the supplement of paper PMC4206467.

Each compound was assayed on Perkinsus marinus PRA240 (assay: ATP content (proliferation) relative to DMSO control; higher = more parasite growth (less inhibition)). Conditions: 20 µM; 4 days.
Description: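 Perkinsus marinus PRA240 trophozoites (2-5x10^6 cells/ml, 100 µl, 96-well) were exposed once to MMV Malaria Box compounds at 20 µM (0.1% DMSO) in triplicate. ATP content (ATPlite bioluminescence) was read at day 4 post-exposure and normalised to DMSO + cells control wells (100% activity). Compounds were identified by joining plate and well to the Malaria Box list.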

Compound | ATP content [%]
COc1ccc(C(=O)C2CC2c2ccc(Cl)cc2)cc1 (stereo not given) | 199
CC1(c2ccccc2)Nc2ccccc2-c2nc3ccccc3n21 (stereo not given) | 109
CN(C)c1ccc(N2C(N)=NC(N)=NC2(C)C)cc1 | 114
COc1ccc(C(=O)Nc2ccc3nc(N4CCCCC4)cc(C)c3c2)cc1OC | 101
CCOc1c(Br)cc(C2C(C(=O)OC)=CN(C)C=C2C(=O)OC)cc1OC | 123
CCCCCn1c(=N)n(CC(O)COc2cccc(C)c2)c2ccccc21 (stereo not given) | 127
COc1ccc(C2NCCc3c2[nH]c2ccccc32)cc1CN1CCN(c2ccc(F)cc2)CC1 (stereo not given) | 171
Cc1ccc(Cn2c(N3CCC(C(=O)NCc4cccs4)CC3)nc3ccccc32)cc1 | 106
CC1=C(CC(=O)c2cccc([N+](=O)[O-])c2)C(=O)c2ccccc2C1=O | 136
FC(F)(F)c1cccc(Nc2nc3ccccc3nc2Nc2cccc(C(F)(F)F)c2)c1 | 155
COc1ccc2nc(C)cc(Nc3ccc(Cl)cc3)c2c1 | 103
COCCNC(=O)c1ccc(OC2CCN(Cc3ccc(F)c(F)c3)CC2)c(Cl)c1 | 86.4
COc1ccc(Nc2cc(C)nc(NCc3ccccc3)n2)cc1 | 93.8
COc1cccc(C(=O)Nc2ccc(-c3nc4ccccc4[nH]3)cc2)c1 | 108
CCCn1c(=N)c(C(=O)NC2CCCCC2)cc2c(=O)n3cccc(C)c3nc21 | 64.4
c1ccc(CNc2nc(Nc3ccccc3)nc3ccccc23)cc1 | 75.4
O=c1nc(C=Cc2ccc(Cl)cc2)oc2ccccc12 | 22.2
CCOc1ccc(N2C(N)=NC(N)=NC2(C)C)cc1 | 114
CCN(CC)S(=O)(=O)c1ccc(-c2csc(Nc3ccc(C)c(C)c3)n2)cc1 | 142
N=c1c2ccccc2nnn1-c1cccc(C(F)(F)F)c1 | 67.7

Compound | ATP content [%]
CCOc1ccc2nc(C)cc(Nc3ccc(Br)cc3)c2c1 | 3.75
N#Cc1nc(Cc2cccc3ccccc23)oc1N1CCN(C(c2ccccc2)c2ccccc2)CC1 | 132
Cc1ccc(C)c(Cn2c(N3CCC(C(=O)NCc4cccs4)CC3)nc3ccccc32)c1 | 154
COc1cc(C(=O)Nc2ccc(-c3nc4ccccc4[nH]3)cc2)cc(OC)c1OC | 124
CCCCN(CCCC)S(=O)(=O)c1ccc(NC(=O)c2ccco2)cc1 | 43.3
CCCc1c(C)nc2ccc(Br)cc2c1O | 58.8
CCOC(=O)C1=CN(C)C=C(C(=O)OCC)C1c1cc(Br)c(OCC)c(OC)c1 | 121
N=c1n(CCN2CCCCC2)c2ccccc2n1CC(=O)c1ccc(Cl)c(Cl)c1 | 111
COc1cc2cc(C(=O)Nc3ccccc3)c(N)nc2cc1OC | 44.3
O=C1CC(O)(C(F)(F)C(F)(F)F)Oc2ccccc21 (stereo not given) | 34.8
CC(C)(C)C(=O)Nc1ccc(C(=O)Nc2cccc(-c3nc4ccccc4[nH]3)c2)cc1 | 67.7
CCCCOc1ccc(C(=O)Nc2cc(C)on2)cc1 | 61.2
CCCCc1c(C)nc2c(OC)cccc2c1O | 37.3
O=C(NC(c1ccccc1)c1ccc2cccnc2c1O)c1ccccc1 (stereo not given) | 26.3
COc1ccc(C=C2SC(Nc3ccccc3)=NC2=O)cc1 | 61.4
COc1ccc(C2N(C)c3ccccc3N2C)cc1 | 101
COc1nc(Nc2ccc(C(C)C)cc2)nc(OC)n1 | 125
Cc1ccc(F)cc1NC(=O)c1cc(Cl)ccc1Nc1ccccc1 | 113
Clc1cc(Br)ccc1-c1ccc(CNCC2CCNCC2)o1 | 243
COc1ccc(CCn2c(=N)c(C(=O)NCc3cccnc3)cc3c(=O)n4cccc(C)c4nc32)cc1 | 140
